# The panel holds about 83,000 compounds, 20% with a hit somewhere; the sample as a whole holds those more often.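 Step 1: grow cells in 96-well plates. Step 2: add test compound at a single concentration. Step 3: incubate 48 h. Step 4: record percent growth.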 Values without a mark were called inactive. Active and inactive are the calls of the source. Rule for the calls: active = growth percent below 10; inactive = the rest.
# System: RXF 393 renal
# Assay: NCI-60 one-dose screen, 48 h (100 = growth as untreated, 0 = no growth, -100 = all killed)
# Settings: 10 µM
row,Compound,growth
1,O=C(/C=C/c1ccco1)c1nc2ccccc2n1Cc1ccc(Br)cc1,-1.81% (active)
2,O=C(/C=C/c1ccco1)c1nc2ccccc2n1Cc1ccc(F)cc1,33.3%
3,COc1cc2cc(C(=O)N3C[C@@H](CCl)c4c3cc(OC(=O)N3CCN(C)[C@@H]5CSSC[C@@H]53)c3ccccc43)[nH]c2c(OC)c1OC,-80.7% (active)
4,C#CC[Se]C(=O)c1ccc2n[se]nc2c1,70.8%
5,O=C(/C=C/c1ccc(Cl)cc1Cl)c1nc2ccccc2n1Cc1ccc(F)cc1,32.4%
6,O=C(/C=C/c1ccc(Cl)cc1)c1nc2ccccc2n1Cc1ccc(Br)cc1,37.6%
7,COc1cc2cc(C(=O)N3C[C@@H](CCl)c4c3cc(OC(=O)N3CCN(C)[C@@H]5CSSC[C@H]53)c3ccccc43)[nH]c2c(OC)c1OC,-93.8% (active)
8,COc1ccc2cc([C@H](C)C(=O)[Se]CCC#N)ccc2c1,-82.3% (active)
9,CC12OOC(C)(OO1)C2CCC(=O)OCCNc1ccnc2cc(Cl)ccc12 (stereo unspecified),-15.7% (active)
10,CC(C)N=C([Se])NC(=O)c1cccs1,21.6%
11,Cc1ccc2[nH]c(=S)n(-c3ccc(F)cc3)c(=O)c2c1,98.2%
12,CCOC(=O)C1=C(Nc2ccccc2)C(=O)OC12C(=O)Nc1ccccc12 (stereo unspecified),119%
13,CC12CCC3(CCC(=O)NCCCNc4ccnc5cc(Cl)ccc45)[C@@](C)(OO[C@]3(C)O1)O2,-47.1% (active)
14,CC[C@]12C=CCN3CC[C@@]4(c5ccc(OC)cc5N(C)[C@H]4[C@@](O)(C(=O)OC)[C@@H]1OC(=O)CCCC[P+](C1CCCCC1)(C1CCCCC1)C1CCCCC1)[C@@H]32,-73.8% (active)
15,CC(=O)Oc1ccccc1C(=O)[Se]C(=NC(C)C)NC(C)C,-98.3% (active)
16,COCCOCCOCCOc1ccc(-n2cc(CCCN(CCNc3ccnc4cc(Cl)ccc34)C(=O)CCC(=O)O[C@@H]3O[C@@H]4OC5(C)CC[C@H]6[C@H](C)CC[C@@H]([C@H]3C)[C@@]46OO5)nn2)cc1,33.6%
17,C[C@H]1[C@@H](CC(=O)N[C@@H](Cc2coc3ccccc23)B(O)O)O[C@@H]2OC3(C)CC[C@H]4[C@H](C)CC[C@@H]1[C@@]24OO3,-88.4% (active)
18,CC12OOC(C)(OO1)C2CCC(=O)NCCNc1ccnc2cc(Cl)ccc12 (stereo unspecified),102%

row,Compound,growth
1,CC[C@]12C=CCN3CC[C@@]4(c5ccc(OC)cc5N(C)[C@H]4[C@@](O)(C(=O)OC)[C@@H]1OC(=O)CCC[P+](c1ccc(C)cc1)(c1ccc(C)cc1)c1ccc(C)cc1)[C@@H]32,-82.8% (active)
2,CC(C)N=C([Se])NC(=O)c1ccccc1,-83.7% (active)
3,CC[C@]12C=CCN3CC[C@@]4(c5ccc(OC)cc5N(C)[C@H]4[C@@](O)(C(=O)OC)[C@@H]1OC(=O)CCC[P+](C1CCCCC1)(C1CCCCC1)C1CCCCC1)[C@@H]32,-70.3% (active)
4,CC1=C(COCCOC(=O)c2ccc(S(=O)(=O)F)cc2)C2=C(C)C3(CC3)[C@@](C)(O)C(=O)C2=C1,-81.4% (active)
5,CC[C@]12C=CCN3CC[C@@]4(c5ccc(OC)cc5N(C)[C@H]4[C@@](O)(C(=O)OC)[C@@H]1OC(=O)CCCC[P+](c1ccc(OC)cc1)(c1ccc(OC)cc1)c1ccc(OC)cc1)[C@@H]32,-90.4% (active)
6,CC1=C(CCC=NNC(N)=O)C2=C(C)C3(CC3)[C@@](C)(O)C(=O)C2=C1,-80.8% (active)
7,CC[C@@]12CC(C(=O)OC)=C3Nc4cc5c(cc4[C@@]34CCN(C[C@H]3O[C@H]31)[C@@H]24)[C@@H]1[C@H](O5)[C@@H](O)[C@@]2(CC)CC(C(=O)OC)=C3Nc4cc(OC)ccc4[C@@]34CCN1[C@@H]24,-37.8% (active)
8,CC1=C2C(=C[C@@](C)(COP(=O)(Oc3ccccc3)Oc3ccccc3)[C@@H]2O)C(=O)[C@@](C)(O)C12CC2,-95.6% (active)
9,CC(=O)Oc1ccccc1C(=O)NC([Se])=NC1CCCCC1,-68.3% (active)
10,C[C@H]1[C@H](OC(=O)CCC(=O)N(CCCc2cn(-c3ccc(CN4CCOCC4)cc3)nn2)CCNc2ccnc3cc(Cl)ccc23)O[C@@H]2OC3(C)CC[C@H]4[C@H](C)CC[C@@H]1[C@@]24OO3,7.45% (active)
11,O=C(/C=C/c1ccc(Cl)cc1)c1nc2ccccc2n1Cc1ccc(F)cc1,19%
12,CC1=C(CCC=O)C2=C(C)C3(CC3)[C@@](C)(O)C(=O)C2=C1,-95.3% (active)
13,O=C(NC([Se])=NC1CCCCC1)c1ccc2c(c1)OCO2,65.9%
14,C[C@H]1[C@H](OC(=O)CCC(=O)N(CCCc2cn(-c3ccc(C#N)cc3)nn2)CCNc2ccnc3cc(Cl)ccc23)O[C@@H]2OC3(C)CC[C@H]4[C@H](C)CC[C@@H]1[C@@]24OO3,40.1%
15,C[C@H]1[C@@H](Oc2ccc(-c3cn(-c4ccnc5cc(Cl)ccc45)nn3)cc2)O[C@@H]2OC3(C)CC[C@H]4[C@H](C)CC[C@@H]1[C@@]24OO3,52.3%
16,COc1ccc(/C=C/C(=O)c2nc3ccccc3n2Cc2ccc(Br)cc2)cc1,83.6%
17,COC(=O)CCn1c(-c2ccc(-n3cc(-c4ccc(O[C@H]5O[C@@H]6OC7(C)CC[C@H]8[C@H](C)CC[C@@H]([C@H]5C)[C@@]68OO7)cc4)nn3)cc2)nc2ccccc21,37.3%
18,C[C@H]1[C@H](OC(=O)CCC(=O)N(CCCc2cn(-c3ccc([N+](=O)[O-])cc3)nn2)CCNc2ccnc3cc(Cl)ccc23)O[C@@H]2OC3(C)CC[C@H]4[C@H](C)CC[C@@H]1[C@@]24OO3,26.1%
